# Measurements: PubChem BioAssay (EPA / NIEHS)
# The source made the active and inactive calls. How the source made its calls: active means hit-call score of the fitted dose curve at least 0.9, where 1 is the maximum; inactive means score below 0.9.
# Read-out: Apoptosis regulator Bcl-2 (Homo sapiens) (UniProt P10415)
# Assay: LTEA_HepaRG_BCL2: Life Technologies and Expression Analysis (LTEA) Assay for Bcl-2 gene using HepaRG (AID 2283475);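 further: BCL2 transcript by TaqMan qRT-PCR normalised to ACTB GAPDH and POLR2A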
# Settings: mRNA level, 48 h; actives raise or lower the signal
# Protocol: LTEA_HepaRG is a cell based, multiplexed-readout assay that uses HepaRG, a human liver cell line, with measurements taken at 48 hours after chemical dosing on a 96-well plate.LTEA_HepaRG_BCL2 is one of 102 assay component(s) measured in the LTEA HepaRG cell culture assay. It is a marker of Cell proliferation, survival, death.Data from the assay component LTEA_HepaRG_BCL2 was analyzed into 1 endpoint. This assay endpoint, LTEA_HepaRG_BCL2, was analyzed with bidirectional fitting relative to DMSO as the negative control and baseline of activity. Using a type of inducible reporter, measures of mRNA induction for gain or loss-of-signal activity can be used to understand regulation of transcription factor activity. To generalize the intended target to other relatable targets, this assay endpoint is annotated to the cell cycle intended target family, where the subfamily is Cell proliferation, survival, death.
# A total of 1060 chemcials from the ToxCast library were tested in eight-point concentration-response experiments. Cell culture and cytotoxicity assays were conducted at Thermo Fisher Scientific's Custom Services facility (Madison, WI). A single lot of human HepaRG cells (Thermo Fisher Scientific, Frederick, MD) was used for the cell culture experiments. 96-well format collagen type I coated plates of human HepaRG cells were prepared using established methods. Briefly, cryopreserved HepaRG cells were thawed, plated at a density of approximately 100,000 cells/well in HepaRG Thaw, Plate, and General Purpose media (HPRG770, Thermo Fisher Scientific), and incubated for 48 hours. 0.5% DMSO was selected as vehicle control to balance the requisite need of DMSO in HepaRG cultures to maintain differentiation (for example, baseline metabolism, proportions of hepatocytes vs. cholangiocytes), while enabling further hepatic receptor pathway activation (for example, PXR and CAR) in response to chemical exposure. 48 hours after plating, the culture medium was replaced with HepaRG Serum-Free Incudtion Media. Cells were exposed to each test chemical in duplicate and maintained in CO2 incubators for another 48 hours. Chemical plates were thawed to room temperature and 200x concentrations of treatment groups were prepared. 8-point conentration-reponse curves were made with the highest exposure at 100 uM, followed by half-log dilutions, all in 0.5% DMSO. Each test plate contained variouse controls, induction positive controls (1mM phenobarbital), cytotoxicity positive controls ([…] aflatoxin B1), vehicle controls (0.5% DMSO), and total lysis controls (0.5% DMSO). Cell morphology images were taken using an Essen IncuCyte FLR automated microscope, with six 96-well plates imaged in about 24 minutes. Images were captured and exported and JPEG files. Spent culture media was transfered to black-well plates for the LDH assay, and remaining media was sorted at -80 C for later use. Cells were treated with RLT buffer and frozen until shipped for gene expression analysis. Total RNA was isolated from the cell suspension in 75 uL of Buffer RLT (Qiagen, Germantown, MD 20874) by Quintiles/Expression Analysis (Durham, NC) using a custom isolation procedure. Total RNA from each plate well was transferred to a preamplification plate. Fluidigm's 96.96 Dynamic ArrayTM (Fluidigm, Amsterdam, the Netherlands) technology was used for gene expression analyses by quantitative reverse transcription polymerase chain reaction (qRT-PCR, performed by Quintiles/Expression Analysis, Durham, NC)89. Standard TaqManTM Assays (Applied Biosystems/ThermoFisher Scientific, Foster City, CA) were used to assess the expression of 93 genes selected based on their selectivity and sensitivity to important hepatic receptors known to be modulated by environmental chemicals; importance in human hepatocyte functionality; and hepatotoxicity. […]
# Apoptosis regulator Bcl-2 (Homo sapiens), sequence (P10415 whole entry, looked up): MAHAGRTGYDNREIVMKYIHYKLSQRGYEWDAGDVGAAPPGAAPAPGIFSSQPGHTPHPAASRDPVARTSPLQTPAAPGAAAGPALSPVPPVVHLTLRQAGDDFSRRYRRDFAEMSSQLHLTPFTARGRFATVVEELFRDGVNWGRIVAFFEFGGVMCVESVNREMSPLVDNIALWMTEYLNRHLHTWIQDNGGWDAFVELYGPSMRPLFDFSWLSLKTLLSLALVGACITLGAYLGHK
Structure (SMILES),outcome,AC50
Nc1cc2c3c(c1)C(c1ccccc1)=N[C@@H](NC(=O)c1cccnc1)C(=O)N3CC2,inactive,
ClC(Cl)(Cl)c1ccccc1,inactive,
O=C(O)C1C(C(=O)O)C2(Cl)C(Cl)=C(Cl)C1(Cl)C2(Cl)Cl (stereo not given),inactive,
Cc1cccc(N)c1,inactive,
CCOS(=O)(=O)OCC,inactive,
CCC1(c2ccccc2)C(=O)N=C(O)NC1=O (stereo not given),inactive,
CCC(C)(C)c1ccc(O)cc1,inactive,
Cc1ccc([N+](=O)[O-])cc1C,inactive,
ClC1=C(Cl)C2(Cl)C3C(Cl)C(Cl)CC3C1(Cl)C2(Cl)Cl (stereo not given),inactive,
ClC(Cl)c1ccccc1,inactive,
CN(C)C(=O)Cl,inactive,
O=C(O)C(Cl)Cl,inactive,
CCOP(=S)(Oc1ccc([N+](=O)[O-])cc1)c1ccccc1 (stereo not given),inactive,
CCOC(=O)c1ccccc1C(=O)OCC,inactive,
CCOP(=S)(OCC)SCSCC,inactive,
Nc1ccc2ccccc2c1,inactive,
CC(C)(C)OOC(C)(C)C,inactive,
[N-]=[N+]=[N-],,76.8 µM (active)
O=[N+]([O-])c1ccc(Cl)c(Cl)c1,inactive,
CCCCN(CCCC)SN(C)C(=O)Oc1cccc2c1OC(C)(C)C2,inactive,

Structure (SMILES),outcome,AC50
CCCN(CCC)c1c([N+](=O)[O-])cc(C(C)C)cc1[N+](=O)[O-],inactive,
CC(Cl)(Cl)C(=O)O,inactive,
CCCCc1ccccc1,inactive,
CCOc1ccc(C(C)(C)COCc2cccc(Oc3ccccc3)c2)cc1,inactive,
OCC1CO1 (stereo not given),inactive,
CSC(C)(C)C=NO,inactive,
COCCOCCO,inactive,
CC(C)(C)c1ccc(O)cc1,inactive,
CCCCN(CCCC)N=O,inactive,
CCN(CC)c1ccccc1,inactive,
c1ccc2c(c1)Nc1ccccc1S2,inactive,
Cc1ccc(N)cc1N,inactive,
CCNc1nc(Cl)nc(NC(C)(C)C)n1,inactive,
CC(Cc1ccc(OCC(=O)O)cc1)NCC(O)c1csc(C(F)(F)F)n1 (stereo not given),,0.125 µM (active)
O=P(Oc1ccccc1)(Oc1ccccc1)Oc1ccccc1,,80.4 µM (active)
c1cc2c3c(cccc3c1)CC2,inactive,
CCCCCCCc1ccc(O)cc1,inactive,
c1ccc(OP(Oc2ccccc2)Oc2ccccc2)cc1,inactive,
O=P1(N(CCCl)CCCl)NCCCO1 (stereo not given),inactive,
O=[N+]([O-])c1ccccc1,inactive,
